Most compounds without a hit are left out; they make up all but 9.5% or so of the library.
ALDH1A1 block: qHTS Assay for Inhibitors of Aldehyde Dehydrogenase 1 (ALDH1A1) | Potency, µM (highest dose often 75.3 µM), hits mostly inhibitors | Purified ALDH1A1, NADH fluorescence, propionaldehyde substrate | actives 7.3% (n = 220,000); active = well fitted inhibition curve with a large enough effect, not every such curve was filed as active; inconclusive = small, poorly fitted or top-dose-only effect, or another doubt; inactive = no such curve, though single readings can be large or run the other way
Target sequence (P00352 whole entry, looked up): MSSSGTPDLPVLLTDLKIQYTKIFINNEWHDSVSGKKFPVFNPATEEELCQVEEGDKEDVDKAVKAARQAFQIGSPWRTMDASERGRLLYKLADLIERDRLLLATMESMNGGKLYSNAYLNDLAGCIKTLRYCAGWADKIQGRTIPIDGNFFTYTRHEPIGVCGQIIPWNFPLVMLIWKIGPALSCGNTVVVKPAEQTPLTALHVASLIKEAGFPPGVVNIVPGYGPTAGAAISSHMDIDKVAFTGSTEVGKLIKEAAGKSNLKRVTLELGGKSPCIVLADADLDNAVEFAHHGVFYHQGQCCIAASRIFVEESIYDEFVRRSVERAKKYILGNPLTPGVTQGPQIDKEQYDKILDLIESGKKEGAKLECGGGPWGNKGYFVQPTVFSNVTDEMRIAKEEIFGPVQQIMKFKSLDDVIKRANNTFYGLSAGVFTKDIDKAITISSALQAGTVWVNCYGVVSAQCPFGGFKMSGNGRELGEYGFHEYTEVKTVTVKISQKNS
Tau fibril FP: qHTS for Inhibitors of Tau Fibril Formation, Fluorescence Polarization | actives 0.39% (n = 280,000) | K18 P301L tau heparin fibrillization, Alexa594 FP, 6 h | Potency, µM (series often up to 57.7 µM), hits mostly inhibitors; note: nearly all actives have a fitted effect of over 55% in size
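FP of Alexa 594-tau after heparin (20 uM) induction. Substrate: human K18 P301L, 15 uM unlabeled, 0.24 uM labeled. Buffer 100 mM sodium acetate pH 7. 6 hr, 37 C.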
Tau fluor counter: Counterscreen qHTS for Inhibitors of Tau Fibril Formation, Fluorescence Polarization; tau K18 P301L Alexa594 fluorescence, heparin fibrillization; Potency, µM (highest dose often 57.7 µM); actives 0.93% (n = 280,000); AID 1463, 2008; note: nearly all actives have a fitted effect of over 55% in size
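Human K18 P301L tau (15 uM unlabeled plus 0.24 uM Alexa 594-labeled, final) in 100 mM sodium acetate pH 7 was mixed with compound and 20 uM heparin and incubated 6 hr at 37 C.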
NPSR antagonist: qHTS Assay for Antagonists of the Neuropeptide S Receptor: cAMP Signal Transduction. actives 1% (n = 220,000). CHO-NPSR cells, cAMP TR-FRET, antagonist mode. Potency, µM (highest dose often 38.3 µM), usual class: inhibitors. Q6W5P4; note: nearly all actives have a fitted effect of over 50% in size
Tau fibril ThT: qHTS for Inhibitors of Tau Fibril Formation, Thioflavin T Binding; Microtubule-associated protein tau (Homo sapiens), P10636; recombinant tau K18 P301L (four-repeat tau fragment), heparin-induced fibrillization, ThT fluorescence; Potency, µM (top dose mostly 57.4 µM), usual class: inhibitors; actives 2.1% (n = 270,000); note: nearly all actives have a fitted effect of over 55% in size
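Aggregation was driven by heparin (20 uM final) acting on recombinant tau […] bearing P301L in 100 mM sodium acetate pH 7; fibrils were detected with Thioflavin T.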
HPGD block: qHTS Assay for Inhibitors of HPGD (15-Hydroxyprostaglandin Dehydrogenase); 15-hydroxyprostaglandin dehydrogenase [NAD(+)] (Homo sapiens), P15428; purified HPGD, NADH fluorescence kinetic, PGE2 substrate; Potency, µM, hits mostly inhibitors; actives 4.3% (n = 150,000); AID 894, 2007; active = well fitted inhibition curve with a large enough effect, not every such curve was filed as active; inconclusive = small, poorly fitted or top-dose-only effect, or another doubt; inactive = no such curve, though single readings can be large or run the other way
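NADH formation kinetics: reaction with 30 uM PGE2 and 1 mM NAD+ (final), 20 nM enzyme, Tris-HCl pH 8 with Tween 20, after 15 min compound preincubation at room temperature. Fluorescence change, last versus first of five reads.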
A number is an active result. Unless noted, calls come from the whole dose curve; as a rule, active = well fitted curve in the direction sought with a large enough effect; inconclusive = small, poorly fitted or top-dose-only effect, or another doubt; inactive = no such curve, though single readings can be large; an effect the other way counts as inactive or inconclusive.

How did CN(CC(=O)OCC(N)=O)S(=O)(=O)c1ccc(Cl)cc1 do in these assays?
ALDH1A1 block: inactive; Tau fibril FP: inactive; Tau fluor counter: inactive; NPSR antagonist: inactive; Tau fibril ThT: inactive

Results for COc1cc(C(=O)NC(=S)Nc2cccc(-c3cc4ccccc4oc3=O)c2)cc(OC)c1OC ?
ALDH1A1 block: 14µM; Tau fibril FP: inactive; Tau fluor counter: inactive; NPSR antagonist: inactive; Tau fibril ThT: inactive; HPGD block: inactive

Results for Clc1ccc(Cn2c(/C=C/c3ccco3)nc3ccccc32)cc1 ?
ALDH1A1 block: inconclusive; Tau fibril FP: inactive; Tau fluor counter: inactive; NPSR antagonist: inactive; Tau fibril ThT: inconclusive; HPGD block: inconclusive

What do the screens show for `COCCn1nnnc1C(c1cccs1)N1CCCC(C)C1` (stereo not drawn)?
ALDH1A1 block: 11.2µM; Tau fibril FP: inactive; Tau fluor counter: inactive; NPSR antagonist: inactive; Tau fibril ThT: inactive

What do the screens show for `CCc1cccc(C)c1NC(=O)CSc1nc(-c2ccccc2F)nc2nc[nH]c12`?
ALDH1A1 block: inconclusive; Tau fibril FP: inconclusive; Tau fluor counter: inactive; NPSR antagonist: inactive; Tau fibril ThT: inactive; HPGD block: inactive

How did COCCN1C(=O)c2ccc(C(=O)Nc3nccs3)cc2C1=O do in these assays?
ALDH1A1 block: inconclusive; Tau fibril FP: inactive; Tau fluor counter: inactive; NPSR antagonist: inactive; Tau fibril ThT: inactive; HPGD block: inactive

Results for COCCNC(=O)CCCn1c(SCc2ccccc2Cl)nc2c(sc3ccccc32)c1=O ?
Tau fibril FP: inactive; Tau fluor counter: inactive; Tau fibril ThT: inactive

How did C=CCN1C(=O)C(CC(=O)O)SC1=Nc1ccc(C(=O)O)cc1 (stereo not drawn) do in these assays?
ALDH1A1 block: inactive; Tau fibril FP: inactive; Tau fluor counter: inactive; NPSR antagonist: inactive; Tau fibril ThT: inactive

Results for CC(C)(C)c1ccc2c(c1)N(CC(=O)O)C(=O)CO2 ?
ALDH1A1 block: 3.16µM; Tau fibril FP: inactive; Tau fluor counter: inactive; NPSR antagonist: inactive; Tau fibril ThT: inactive; HPGD block: inactive

What do the screens show for `Cc1cccc(-c2c3c(=O)n(C)c(=O)n(C)c3cn2CC2CCCO2)c1` (stereo not drawn)?
ALDH1A1 block: 20µM; Tau fibril FP: inactive; Tau fluor counter: inactive; NPSR antagonist: inactive; Tau fibril ThT: inactive; HPGD block: inactive

What do the screens show for `Brc1ccccc1-c1nnc(COc2cccc3cccnc23)o1`?
ALDH1A1 block: inconclusive; Tau fibril FP: inactive; Tau fluor counter: inactive; NPSR antagonist: inactive; Tau fibril ThT: inconclusive; HPGD block: inconclusive

How did Cc1nn(C(=O)c2cccc(F)c2)c(C)c1S(=O)(=O)N1CCOCC1 do in these assays?
Tau fibril FP: inconclusive; Tau fluor counter: inactive; Tau fibril ThT: inactive

Results for S=c1[nH]nc(-c2ccc(Cl)cc2Cl)n1-c1ccc2c(c1)OCCO2 ?
Tau fibril FP: inactive; Tau fluor counter: inactive; NPSR antagonist: inconclusive; Tau fibril ThT: inconclusive

How did COc1ccccc1N1CCN(C(=O)CN(c2ccccc2OC)S(=O)(=O)c2ccccc2)CC1 do in these assays?
ALDH1A1 block: inactive; Tau fibril FP: inactive; Tau fluor counter: inactive; NPSR antagonist: inactive; Tau fibril ThT: inconclusive; HPGD block: inactive

What do the screens show for `Cn1c(C(=O)N2CCCC(C(=O)NCCCSC3CCCCC3)C2)cc2sccc21` (stereo not drawn)?
ALDH1A1 block: 1.3µM; Tau fibril FP: inactive; Tau fluor counter: inactive; NPSR antagonist: inconclusive; Tau fibril ThT: inconclusive; HPGD block: inactive

What do the screens show for `Cc1ccc(NC(=S)NNC(=S)NC2CCCCC2)cc1`?
ALDH1A1 block: 3.16µM; Tau fibril FP: inactive; Tau fluor counter: inactive; NPSR antagonist: inactive; Tau fibril ThT: inconclusive

How did Cc1ccccc1C(=O)c1c[nH]c(C(=O)NCc2ccco2)c1 do in these assays?
ALDH1A1 block: 20µM; Tau fibril FP: inactive; Tau fluor counter: inactive; NPSR antagonist: inactive; Tau fibril ThT: inactive; HPGD block: inactive

High-throughput results as filed in PubChem BioAssay.
